Among all 86,000 compounds or so, about 1,100 (1.3%) were called active. Only a selection was taken, and actives are over-represented in it overall. A number with no mark means an inactive call.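 How the source made its calls: active means compounds whose percent inhibition of the receptor-coactivator binding signal exceeds about 50% in the single-dose screen (limit read from the data); inactive means the rest.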

The source of these data is PubChem BioAssay AID633 (Emory University Molecular Libraries Screening Center, 2007).

In the test the target is Estrogen receptor beta (Homo sapiens) (UniProt Q92731). Kind of test: blockers of coactivator peptide binding to ERβ – biochemical, TR-FRET, ERβ LBD, SRC-1 peptide, primary screen (AID 633).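 Further: 0% = receptor plus peptide wells without compound and 100% = peptide-only wells.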 As to conditions: TR-FRET ER-beta LBD / SRC1-Cy5 peptide binding; at 25.6 µM; stronger effect = higher value; receptor agonist-loaded with 1 µM estradiol. In general terms: Time-resolved FRET reads energy transfer from a long-lived donor to a nearby acceptor.
Estrogen receptor beta (Homo sapiens), sequence (Q92731 whole entry, looked up, the tested form may be a part): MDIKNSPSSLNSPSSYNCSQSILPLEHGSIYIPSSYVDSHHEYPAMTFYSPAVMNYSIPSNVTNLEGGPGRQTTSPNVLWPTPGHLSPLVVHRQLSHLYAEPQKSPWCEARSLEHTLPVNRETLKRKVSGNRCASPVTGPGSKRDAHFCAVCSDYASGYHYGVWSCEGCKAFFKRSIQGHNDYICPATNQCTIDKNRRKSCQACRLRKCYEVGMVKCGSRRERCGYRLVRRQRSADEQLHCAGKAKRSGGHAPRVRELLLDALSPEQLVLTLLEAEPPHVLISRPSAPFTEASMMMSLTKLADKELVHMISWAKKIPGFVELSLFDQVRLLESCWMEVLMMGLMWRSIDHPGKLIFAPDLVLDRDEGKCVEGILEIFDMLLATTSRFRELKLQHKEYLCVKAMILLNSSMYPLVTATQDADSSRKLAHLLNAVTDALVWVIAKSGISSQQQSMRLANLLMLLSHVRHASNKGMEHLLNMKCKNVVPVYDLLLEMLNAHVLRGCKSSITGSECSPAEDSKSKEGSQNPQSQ
Take `CCCCCCNC(=O)CSc1nccn1Cc1ccccc1`: the inhibition was -2.58%.
Consider `C=CCn1c(CC(=O)Nc2cccc(OC)c2)nnc1SCC(=O)NC1CCCCC1`, for which the inhibition is -1.41%.
Turning to `Oc1c(CN2CCN(c3ccc(F)cc3)CC2)cc(Cl)c2cccnc12`, the inhibition is 1.3%.
As for `N#CC1=C(N)N(c2ccccc2)C2=C(C(=O)CCC2)C1c1ccccc1` (stereo not drawn), the figure is -5.84%; as for `Cc1ccc(Cn2c(C)nc3c(c2=O)c2nc4ccccc4nc2n3Cc2ccco2)cc1`, 36%.
With `COc1ccc(CC(NC(C)=O)C(=O)N2CCN(C(=O)Nc3cccc(Cl)c3)CC2)cc1OC` (stereo not drawn), the inhibition is -8.98%.
`COc1ccccc1/C=C/C1=NC(=C\N(C)C)/C(=O)O1`: the inhibition is 1.45%.
For `COC(=O)c1cc(NC(=O)C2C3C=CC(C3)C2C(=O)O)cc(C(=O)OC)c1` (stereo not drawn), the inhibition was -3.6%.
With `Brc1ccc(-c2nnc(-c3ccccc3)o2)o1`, the inhibition was 60.6% [fluorescence artefact?] (active).
Consider `Cc1cc(C)cc(N(CC(=O)N2CC=C(c3ccccc3)CC2)S(=O)(=O)c2c(C)noc2C)c1`, for which the inhibition was -1.97%.
As for `Cc1cc(NC(=O)CSc2nc(C(C)C)nc3sc4c(c23)CCC(C)C4)no1` (stereo not drawn), the inhibition was -5.67%.
Take `C1=C(N2CCOCC2)/C(=C/c2nc3ccccc3[nH]2)CC1`: the inhibition is 72.1% (active).
As for `COc1ccc(OC)c(Nc2nc(-c3ccc(O)c(O)c3)cs2)c1`, the inhibition was 67.8% [fluorescence artefact?] (active).
As for `CCOc1cc2[nH]c(=S)n(CCN3CCCCC3C)c(=O)c2cc1OCC` (stereo not drawn), the figure is -0.24%.
For `Cc1ccc(-n2c(SCC(=O)NCc3ccc4c(c3)OCO4)nnc2-c2cccnc2)c(C)c1`, the inhibition is -8.68%.
As for `CCOC(=O)c1ccccc1NS(=O)(=O)c1ccc(OC)cc1`, the figure is -1.65%; as for `CCCc1noc2c1/C(=N\O)CCC2`, 1.64%; as for `Oc1c(Cl)cc(Cl)c(Cl)c1Cc1c(O)c(Cl)cc(Cl)c1Cl`, 94.6% [fluorescence artefact?] (active).
As to `COc1ccc(CC(=O)Nc2ccc(-c3nnc(-c4ccc(C)cc4)o3)cc2)cc1`, the inhibition was 15.6%.
As for `Cn1c(C(=O)OC(C(=O)NC2CCCCC2)c2ccccn2)cc2sccc21` (stereo not drawn), the figure is -0.81%.
Take `CN(c1ccc(C(=O)NCc2ccccn2)cc1)S(C)(=O)=O`: the inhibition is -12.6%.
As for `CC(=O)c1sc2nc(SCC(=O)N3CCCCC3)[nH]c(=O)c2c1C`, the figure is 56.2% (active); as for `O=C(CCCn1c(SCC(=O)c2ccccc2)nc2ccccc2c1=O)NCC1CCCO1` (stereo not drawn), -2.4%.
As for `COc1ccc(Cc2nnc(NS(=O)(=O)Cc3ccccc3)s2)cc1`, the figure is 39.9%; as for `CCCc1ccc(-c2csc(NC(=O)Cc3cccs3)n2)cc1`, 11.4%.
As to `O=C(NCCOc1ccccc1)c1ccccc1`, the inhibition was 7.95%.
`O=c1c2ccccc2nc(CSc2nnnn2-c2ccccc2)n1-c1ccccc1`: the inhibition was 61.2% [fluorescence artefact?] (active).
The same measure for `COc1ccc(CCNS(=O)(=O)c2ccc(Cl)s2)cc1OC`: -8.93%; for `COCCOCCn1cnc2ccccc21`: -1.14%; for `O=C(CSC1=Nc2ccccc2C2=NC(CC(=O)NCc3ccco3)C(=O)N12)NCc1ccco1` (stereo not drawn): 16.1%.
Consider `O=c1onc(-c2cccs2)n1Cc1ccccc1`, for which the inhibition is -0.76%.
As for `C=CCNC(=O)CSc1nc2sc(C)c(C)c2c(=O)[nH]1`, the inhibition is 6.38%.
As for `CCOc1ccc(Nc2oc(Cc3ccccc3)nc2C#N)cc1`, the inhibition was -1.53%.
As for `O=C(NCCCCCCNC(=O)NCc1ccco1)NCc1ccco1`, the figure is -27.9%; as for `Cc1nc2sc(C(c3ccco3)N3CCOCC3)c(O)n2n1` (stereo not drawn), -29.9%.
In the case of `COc1ccc(Cc2nnc(NC(=O)Cc3cccs3)s2)cc1`, the inhibition is 92% (active).
In the case of `N#CC1=C(N)Oc2c(sc3ccccc23)C1c1ccco1` (stereo not drawn), the inhibition was 51.7% [fluorescence artefact?] (active).
As to `Cc1[nH]n(-c2cccc(Cl)c2)c(=O)c1/C=N/n1c(C)nc2ccccc2c1=O`, the inhibition was -3.58%.
In the case of `Oc1ccc(-c2csc(Nc3cccnc3)n2)cc1`, the inhibition is 2.46%.
For `COCCCn1c(SCC(=O)Nc2ccccc2)nnc1-c1ccncc1`, the inhibition is 1.64%.
Regarding `O=C(NCc1cccnc1)Nc1ccccc1F`, the inhibition is -19.3%.
On to `COc1ccc(N2C(=O)C3CCCN3C2c2cccs2)cc1` (stereo not drawn), for which the inhibition was -13.6%.
With `COc1ccc(-c2n[nH]c(C)c2-c2ccc(OC)c(OC)c2)c(O)c1`, the inhibition is 3.54%.
Regarding `CCN1CCc2c(C#N)c(NCc3ccccc3)nc(NCCO)c2C1`, the inhibition is -0.53%.
As to `Cc1cc(C)c(OCC(=O)N/N=C/c2ccco2)c(C)c1`, the inhibition is -10.7%.
Turning to `COc1ccc(CCn2c(=N)c(C(=O)NCc3ccco3)cc3c(=O)n4cccc(C)c4nc32)cc1`, the inhibition was 48.1%.
Consider `C=C(C)CNC(=S)/N=c1\scc(C)n1CC`, for which the inhibition is 77.4% [fluorescence artefact?] (active).
`COc1ccc(C(C#N)Nc2ccccc2C)cc1` (stereo not drawn): the inhibition was -1.62%.
The same measure for `C=CCn1c(SCc2c(C(=O)OC)sc(N)c2C(=O)OC)nnc1-c1ccc(Cl)cc1`: -3.96%.
In the case of `CCCCNC(=O)c1c[nH]c2ccc(S(=O)(=O)Nc3ccc(OCC)cc3)cc2c1=O`, the inhibition is 29.9%.
On to `Cc1cc(O)cc(O)c1C(=O)Cc1cnn(-c2ccccc2)c1`, for which the inhibition was -7.76%.
With `COC(=O)c1c(NC(=O)CSc2nncs2)sc2c1CCCCC2`, the inhibition was 10.9%.
On to `O=C(Nc1ccc(-c2nnc(-c3ccccc3)o2)cc1)c1ccc(Br)o1`, for which the inhibition is 30%.
On to `Cc1ccc(CNC(=O)CN2CCN(Cc3ccc(Cl)cc3)C2=O)cc1`, for which the inhibition was 52.1% [fluorescence artefact?] (active).
For `COc1cc(S(=O)(=O)N(Cc2cccs2)C2CC2)ccc1-n1cnnn1`, the inhibition is -25.2%.
As for `COc1ccc(S(=O)(=O)N/N=C\c2ccc(OC)c(COc3ccc(C)cc3[N+](=O)[O-])c2)cc1`, the inhibition was 27.5%.
Regarding `CCOC(=O)Nc1sc(C(=O)N(C)C)c(C)c1C(=O)OCC`, the inhibition is 4.28%.
The same measure for `COc1cccc(-c2nn(C)c3sc(C(=O)N4CCN(c5ccccc5)CC4)cc23)c1`: 10.8%.

The term inhibition denotes the drop in the measured response relative to a control, in per cent.
